Screen size: about 190,000 compounds; about 570 (0.3%) were called active.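 Rule for the calls: active = z-score above 3 at 5 µM with at least 500 cells counted in the well; inconclusive = wells under 500 cells, flagged as cytotoxic or low count; inactive = the rest.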 For the sample, actives were picked, then their nearest neighbours and some compounds at random.

This assay can be described thus: up-regulation of insulin promoter-GFP reporter – imaging, high-content screening, mouse beta cells (AID 1625).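 For cell count: total cells summed across four imaged fields per well.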 To be noted: MIN6 insulin promoter-GFP reporter, at 5 µM; cell count: measured here: cytotoxicity, nuclei count; z-score: stronger effect = higher value.
As for `O=C(CSc1nnc(-c2ccc(NS(=O)(=O)c3ccccc3)cc2)o1)NCC1CCCO1` (stereo unspecified), the cell count is 1210 cells and the z-score was 0.05 (inactive).

Turning to `O=C(CCCN1C(=O)/C(=C\c2ccccc2)SC1=S)Nc1ccccc1O`, the cell count was 1110 cells and the z-score was -1.05 (inactive).

On to `COc1ccc(NS(=O)(=O)c2ccc(Oc3c(C#N)cccc3C#N)cc2)cc1`, for which the cell count turned out to be 558 cells and the z-score is -2.43 (inactive).

As for `Cc1ccc(-n2[nH]c(C)c(/C=N/NC(=O)c3cccc([N+](=O)[O-])c3)c2=O)cc1C`, the cell count was 1370 cells and the z-score is 0.35 (inactive).

In the case of `Cc1cccc(C(=O)Nc2ccccc2C(=O)NCc2cccnc2)c1`, the cell count amounted to 1550 cells and the z-score was 0.35 (inactive).

For `Cc1cccc2cc3c(N)c(C(=O)N4CCCc5ccccc54)sc3nc12`, the cell count worked out at 725 cells and the z-score was 6.25 (active).

With `CC(=O)Nc1ccc(NC(=O)COc2ccc(S(=O)(=O)NC(C)c3ccccc3)cc2)cc1` (stereo unspecified), the cell count is 1520 cells and the z-score was -0.4 (inactive).

Regarding `Cc1nn(-c2ccccc2)c(C)c1NC(=O)COc1ccc(Cl)cc1Cl`, the cell count came to 1470 cells and the z-score is 1.23 (inactive).

Take `O=c1c([N+](=O)[O-])cccn1Cc1ccc(F)cc1Cl`: the cell count amounted to 1280 cells and the z-score is 3.36 (active).

As to `S=C(NCCc1ccccc1)N1CCn2cccc2C1c1ccncc1` (stereo unspecified), the cell count came to 1320 cells and the z-score is 0.43 (inactive).

As for `CCOc1ccc(-n2cnc3c(=O)[nH]c(N)nc32)cc1`, the cell count came out at 1510 cells and the z-score was -0.16 (inactive).

For `CN(C)/C=C1/Nc2ccccc2C1=O`, the cell count amounted to 636 cells and the z-score was 4.71 (active).

In the case of `CCCN(c1ccc(C)cc1)c1nc(=O)c2cccnc2s1`, the cell count is 1150 cells and the z-score was 0.79 (inactive).

In the case of `O=C(Cc1cccs1)Nc1nnc(C2CC2)s1`, the cell count was found to be 1650 cells and the z-score was 1.57 (inactive).

`O=C(CNC(=O)c1ccco1)OCC(=O)c1ccccc1`: the cell count worked out at 1220 cells and the z-score was 4.35 (active).

Turning to `NNC(=O)c1oc2nc(-c3ccccc3)cc(-c3ccco3)c2c1N`, the cell count turned out to be 1010 cells and the z-score is 1.58 (inactive).

For `COc1cc(SC)ccc1C(=O)Nc1cc(C)ccn1`, the cell count came out at 1210 cells and the z-score is 0 (inactive).

On to `CCc1nnc(NC(=O)Cc2cccs2)s1`, for which the cell count was determined as 1560 cells and the z-score was 0.7 (inactive).

For `CCOC(=O)C1=C(N)N2C(=O)C(C)SC2=C(C(=O)OCC)C1c1cc(OC)c(OC)c(OC)c1` (stereo unspecified), the cell count is 1120 cells and the z-score was -0.67 (inactive).

In the case of `O=C1CCCCC1C(=O)c1ccccc1` (stereo unspecified), the cell count was 991 cells and the z-score was -0.12 (inactive).

In the case of `O=C(NCCCN1CCCCCC1)C1CC(=O)N(C2CCCC2)C1` (stereo unspecified), the cell count turned out to be 1560 cells and the z-score was 4.02 (active).

As for `CCOC(=O)C1CCN(C(=O)Nc2cccc(OC)c2)CC1`, the cell count turned out to be 1010 cells and the z-score is -0.44 (inactive).

Turning to `CC(=O)N(OCc1ccc(OC(C)C)c(Cl)c1)C(C)=O`, the cell count was 1050 cells and the z-score was -0.14 (inactive).

Consider `O=C(Nc1ccc(Cl)cc1)/C(=C1\CCCN1)[N+](=O)[O-]`, for which the cell count turned out to be 1400 cells and the z-score was 0.56 (inactive).

Turning to `CCc1ccc(NC(=O)N[C@H](C(=O)O)C(C)CC)cc1` (stereo partly specified), the cell count was found to be 978 cells and the z-score was 0.03 (inactive).

With `COc1ccc(-n2c(SCC(=O)OC(C)C)nnc2-c2ccccn2)cc1`, the cell count turned out to be 1260 cells and the z-score was 0.29 (inactive).

For `O=C(O)C#Cc1cccc2ccccc12`, the cell count was determined as 952 cells and the z-score was -0.45 (inactive).

Turning to `CCOc1c2ccc(C(=O)NCc3ccc4c(c3)OCO4)cc2nn1C`, the cell count turned out to be 1870 cells and the z-score is 0.4 (inactive).

Regarding `Cc1ccc(OCC(=O)Nc2nnc(-c3ccco3)s2)cc1`, the cell count is 1050 cells and the z-score was -0.23 (inactive).

For `Fc1ccc(/C=N/Nc2nc(-c3cccnc3)nc3ccccc23)cc1`, the cell count came out at 1030 cells and the z-score is -0.09 (inactive).

As to `CN(C)S(=O)(=O)c1cccc(-c2nn(-c3ccccc3)cc2/C=C2\SC(=S)N(CC(=O)O)C2=O)c1`, the cell count is 1060 cells and the z-score was -0.06 (inactive).

Take `Clc1ccc2nc(-c3ccccc3)nc(C(Cl)Cl)c2c1`: the cell count was found to be 892 cells and the z-score was -0.12 (inactive).

Take `Cn1nc(C(C)(C)C)c([N+](=O)[O-])c1C(N)=O`: the cell count stood at 1080 cells and the z-score is -0.1 (inactive).

`O=C(COC(=O)/C=C/c1ccc2c(c1)OCO2)NC1CCS(=O)(=O)C1` (stereo unspecified): the cell count stood at 933 cells and the z-score was -0.06 (inactive).

In the case of `COCc1cc(=O)[nH]c(SC)n1`, the cell count was 1140 cells and the z-score is -0.01 (inactive).

As for `O=C(Nc1ccccc1)O/N=C1/CCCc2occc21`, the cell count came out at 985 cells and the z-score is -0.24 (inactive).

As to `CCOc1c(Nc2cccc(Cl)c2)c(=O)c1=O`, the cell count amounted to 1030 cells and the z-score was 0.15 (inactive).

In the case of `O=C1CC(c2ccccc2)CC(O)=C1C=NCCN1CCOCC1` (stereo unspecified), the cell count was found to be 1300 cells and the z-score is -0.21 (inactive).

With `c1ccc(Nc2nc(N3CCOCC3)c3ccccc3n2)cc1`, the cell count amounted to 637 cells and the z-score is -1.26 (inactive).

For the compound `O=C(CSc1nc2ccccc2s1)Nc1ccc(C(=O)O)cc1`, the cell count was found to be 1290 cells and the z-score is 0.75 (inactive).

On to `CCOCCCN(C(=O)Cn1nnc(-c2ccc(OC)c(OC)c2)n1)C(CC)C(=O)NC1CCCC1` (stereo unspecified), for which the cell count was found to be 1200 cells and the z-score was 1.26 (inactive).

As for `CN(CC(=O)Nc1ccc(F)cc1)CC(=O)Nc1ccc(Cl)c(S(=O)(=O)N2CCOCC2)c1`, the cell count was found to be 1070 cells and the z-score is -0.46 (inactive).

As for `COCCNC(=O)c1onc(CSc2cccc(C)c2)c1C(=O)O`, the cell count was found to be 1620 cells and the z-score is 3.82 (active).

As to `CCOc1ccc(OCC)c(-c2c(=O)n(OCc3ccc(Cl)cc3)c3ccccc3[n+]2[O-])c1`, the cell count was found to be 1410 cells and the z-score was 3.34 (active).

Regarding `C=CCC(Nc1ccccc1)c1cccc(OC)c1OC` (stereo unspecified), the cell count is 1080 cells and the z-score was -0.62 (inactive).

As to `COc1ccc(OC)c(-c2c(=O)n(OCc3ccccc3Br)c3ccccc3[n+]2[O-])c1`, the cell count is 1330 cells and the z-score was -0.44 (inactive).

For the compound `O=C1N(c2ccccc2)C(=Nc2ccccc2)SC12CC2`, the cell count was found to be 1070 cells and the z-score was -0.2 (inactive).

In the case of `O=C(COC(=O)C1CCCCC1)Nc1ccc([N+](=O)[O-])cc1`, the cell count came out at 1220 cells and the z-score was -0.06 (inactive).

Consider `Cc1cc(C)nc(N2CCC(C(=O)Nc3ccc4c(c3)OCCO4)CC2)n1`, for which the cell count is 1130 cells and the z-score is 3.37 (active).

As for `O=C(NCc1ccc(F)cc1)C1CCC(CNc2c(N3CCOCC3)c(=O)c2=O)CC1` (stereo unspecified), the cell count is 1000 cells and the z-score was -0.88 (inactive).

Turning to `CC1CCN(c2ccc([N+](=O)[O-])cc2C(N)=O)CC1`, the cell count amounted to 1470 cells and the z-score was 0.15 (inactive).

For `O=C1CCCC(O)=C1C=NCCc1ccccc1`, the cell count stood at 1000 cells and the z-score is 3.02 (active).

For `CC1Cc2ccccc2N1S(=O)(=O)c1ccc(Cl)nc1` (stereo unspecified), the cell count stood at 1130 cells and the z-score is 0.1 (inactive).

On to `Cc1cc2c(c(=O)n1Cc1ccco1)C(c1ccccc1)C(C#N)=C(N)O2` (stereo unspecified), for which the cell count was 961 cells and the z-score is -0.43 (inactive).

Turning to `CC12CN(NC(=O)c3ccc(Cl)cc3)C3(C#N)CC1CCC23C` (stereo unspecified), the cell count is 1610 cells and the z-score was -0.1 (inactive).

For the compound `CSc1ccc(CN2C(=O)NC3(CCCCCC3)C2=O)cc1`, the cell count amounted to 1210 cells and the z-score was -0.36 (inactive).

For `Cc1oc(C(N)=O)cc1COc1ccc(C(N)=O)cc1`, the cell count was found to be 1120 cells and the z-score is -0.28 (inactive).

`Cc1cc(C)c2[nH]c(=O)c(CN(Cc3ccccc3)C(=S)NCCCN(C)C)cc2c1`: the cell count turned out to be 1260 cells and the z-score is -0.25 (inactive).

With `CCCn1nc2cc(C(=O)NCc3ccccc3)ccc2c1OCC`, the cell count was 1430 cells and the z-score is 4.73 (active).

In the case of `O=C(NN1C(=O)C2C(C1=O)C1C=CC2C12CC2)c1ccccc1Cl` (stereo unspecified), the cell count was determined as 1130 cells and the z-score is -0.03 (inactive).

As to `Cc1ccccc1Cn1c2ccccc2c2cnn(CC(=O)NCc3ccco3)c(=O)c21`, the cell count turned out to be 1130 cells and the z-score is -0.15 (inactive).

For the compound `CCOC(=O)C1=NN(c2ccc(Cl)cc2)/C(=C/C2=NCCc3cc(OC)c(OC)cc32)S1`, the cell count came out at 1380 cells and the z-score is 0.35 (inactive).

As to `COc1ccc(F)cc1S(=O)(=O)N1CCCCC1`, the cell count turned out to be 1090 cells and the z-score was 0.19 (inactive).
